The target in this assay is PAI-1 wild type, active (human, UniProt P05121 24-402). Kind of assay: branched SELEX with high-throughput sequencing; PAI-1 immobilised on polyclonal anti-PAI-1 antibody; HBS (10 mM HEPES pH 7.4, 140 mM NaCl), 2 mM MgCl2, 2 mM CaCl2, 0.1% BSA; RNA pool 100 nM; PAI-1 captured on antibody-coated wells; 45 min; binding temperature not stated (PAI-1 capture at room temperature); high values mean tight binding.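 Note: Pool frequency after one selection round with this target divided by frequency before selection.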 Particulars: protein: recombinant; tags: N-terminal His6; structured_RNA; 2'-F pyrimidines.
Chain of PAI-1 wild type, active (P05121 24-402): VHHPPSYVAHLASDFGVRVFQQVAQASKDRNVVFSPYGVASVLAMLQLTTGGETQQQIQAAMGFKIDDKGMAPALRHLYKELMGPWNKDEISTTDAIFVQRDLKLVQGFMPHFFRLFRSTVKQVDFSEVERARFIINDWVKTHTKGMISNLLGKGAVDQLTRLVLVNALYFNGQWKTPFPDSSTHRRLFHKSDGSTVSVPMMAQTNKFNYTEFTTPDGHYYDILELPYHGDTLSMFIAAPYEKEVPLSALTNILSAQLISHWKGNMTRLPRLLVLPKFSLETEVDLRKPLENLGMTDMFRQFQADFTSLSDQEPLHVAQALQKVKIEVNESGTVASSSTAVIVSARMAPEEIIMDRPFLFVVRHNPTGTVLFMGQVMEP
Turning to “GGGGCCACCAACGACAUUUGGCGAGAUGCCAUCUUUACCUUAAUAGGUAGUUCGUUGAUAUAAAUAGUGCCCAUGGAUC”, the binding signal is 2.77 enrichment factor.

Turning to “GGGGCCACCAACGACAUUGCCGUAGUUUCUCGAUUCCCAGAGAGACGAUCGAUGUUGAUAUAAAUAGUGCCCAUGGAUC”, the binding signal turned out to be 4.28 enrichment factor. To “GGGGCCACCAACGACAUUGUCGUAGGCAGAUAGAUUAUAUCCGCUGACCAGUGUUGAUAUAAAUAGUGCCCAUGGAUC” belongs 2.25 enrichment factor; to “GGGGCCACCAACGACAUUACGUAGUUUGAGAUAGUUAACUCGAACGAUUAGUUGUUGAUAUAAAUAGUGCCCAUGGAUC”, 1.57 enrichment factor. To “GGGGCCACCAACGACAUUCUAAGUUCGUCCUACUUACUCUUGUAGGUCUGAAUGUUGAUAUAAAUAGUGCCCAUGGAUC” belongs 16.4 enrichment factor; to “GGGGCCACCAACGACAUUGACUCCUAGUUAUACCGAUUAGGACUUGUAGAUGCGUUGAUAUAAAUAGUGCCCAUGGAUC”, 0.26 enrichment factor.

Turning to “GGGGCCACCAACGACAUUGACCAUGUAGGACUUAAAGUCUGACCACAAUGUGUGUUGAUAUAAAUAGUGCCCAUGGAUC”, the binding signal is 0.6 enrichment factor. In the case of “GGGGCCACCAACGACAUUUCAUAACGUAGACUGUCUGAGUCGAUCAGAGUGUUGUUGAUAUAAAUAGUGCCCAUGGAUC”, the binding signal is 1.68 enrichment factor.

Turning to “GGGGCCACCAACGACAUUGCUGUGCUAAUCGGUCUUCCGACGCAUAUUCGAAUGUUGAUAUAAAUAGUGCCCAUGGAUC”, the binding signal is 0.63 enrichment factor. For the sequence “GGGGCCACCAACGACAUUGAUCAACGAUCACCAUGAUACACAUGGAUCACGUAGUUGAUAUAAAUAGUGCCCAUGGAUC”, the binding signal was 0.62 enrichment factor.

For the sequence “GGGGCCACCAACGACAUUCUAGUCUGGUAGCAAUACCUAAGUUCGUCUAGAAAGUUGAUAUAAAUAGUGCCCAUGGAUC”, the binding signal worked out at 0.89 enrichment factor.

(Values after publication PMC4666376, “Characterisation of aptamer–target interactions by branched selection and high-throughput sequencing of SELEX pools”.)
